# According to paper PMC11062922 (Nature Chemical Biology, 2023):
# Read-outs that look alike come from different tables or passages of the source.
# How the values were obtained:
# [1] = system: AURKB; design: species or system human, MV4-11 + K-562 + COLO205 + SK-N-BE2 + OVCAR-8; conditions: read-out: apparent Kd, compound concentrations: 100 nM and 1000 nM (sheet 'Samples'), n = 1
# [2] = system: PIK3CD; design: species or system human, MV4-11 + K-562 + COLO205 + SK-N-BE2 + OVCAR-8; conditions: read-out: apparent Kd; compound concentrations: 100 nM and 1000 nM (sheet 'Samples'), CATDS: 0.82128719253375804; n = 1
# [3] = system: EIF2AK1; design: species or system human, MV4-11 + K-562 + COLO205 + SK-N-BE2 + OVCAR-8; conditions: read-out: apparent Kd; compound concentrations: 100 nM and 1000 nM (sheet 'Samples'), CATDS: 0.39682644993145699; n = 1
# [4] = system: STK4; design: species or system human, MV4-11 + K-562 + COLO205 + SK-N-BE2 + OVCAR-8; conditions: read-out: apparent Kd; compound concentrations: 100 nM and 1000 nM (sheet 'Samples'), CATDS: 0.27037703695169801; n = 1
# [5] = system: BUB1; design: species or system human, MV4-11 + K-562 + COLO205 + SK-N-BE2 + OVCAR-8; conditions: read-out: apparent Kd; compound concentrations: 100 nM and 1000 nM (sheet 'Samples'), CATDS: 2.1802873020005002E-2; n = 1
# [6] = system: CDC42BPA; design: species or system human, MV4-11 + K-562 + COLO205 + SK-N-BE2 + OVCAR-8; conditions: read-out: apparent Kd; compound concentrations: 100 nM and 1000 nM (sheet 'Samples'), CATDS: 2.9689579346921902E-2; n = 1
# [7] = system: CDC42BPB; design: species or system human, MV4-11 + K-562 + COLO205 + SK-N-BE2 + OVCAR-8; conditions: read-out: apparent Kd; compound concentrations: 100 nM and 1000 nM (sheet 'Samples'), CATDS: 2.9604428475736501E-2; n = 1
# [8] = system: CDC42BPG; design: species or system human, MV4-11 + K-562 + COLO205 + SK-N-BE2 + OVCAR-8; conditions: read-out: apparent Kd; compound concentrations: 100 nM and 1000 nM (sheet 'Samples'), CATDS: 3.5199852415490701E-2; n = 1
# [9] = system: CDC7; design: species or system human, MV4-11 + K-562 + COLO205 + SK-N-BE2 + OVCAR-8; conditions: read-out: apparent Kd; compound concentrations: 100 nM and 1000 nM (sheet 'Samples'), CATDS: 2.6746378417374699E-2; n = 1
# [10] = system: CDK4; design: species or system human, MV4-11 + K-562 + COLO205 + SK-N-BE2 + OVCAR-8; conditions: read-out: apparent Kd; compound concentrations: 100 nM and 1000 nM (sheet 'Samples'), CATDS: 2.4664855297043799E-2; n = 1
# [11] = system: CLK4; design: species or system human, MV4-11 + K-562 + COLO205 + SK-N-BE2 + OVCAR-8; conditions: read-out: apparent Kd; compound concentrations: 100 nM and 1000 nM (sheet 'Samples'), CATDS: 2.52027212323017E-2; n = 1
# [12] = system: DYRK1A; design: species or system human, MV4-11 + K-562 + COLO205 + SK-N-BE2 + OVCAR-8; conditions: read-out: apparent Kd; compound concentrations: 100 nM and 1000 nM (sheet 'Samples'), CATDS: 2.7886290868283401E-2; n = 1
# [13] = system: GSK3A; design: species or system human, MV4-11 + K-562 + COLO205 + SK-N-BE2 + OVCAR-8; conditions: read-out: apparent Kd; compound concentrations: 100 nM and 1000 nM (sheet 'Samples'), CATDS: 3.2478486549428802E-2; n = 1
# [14] = system: GSK3B; design: species or system human, MV4-11 + K-562 + COLO205 + SK-N-BE2 + OVCAR-8; conditions: read-out: apparent Kd; compound concentrations: 100 nM and 1000 nM (sheet 'Samples'), CATDS: 2.76286010769239E-2; n = 1
# [15] = system: NNT; design: species or system human, MV4-11 + K-562 + COLO205 + SK-N-BE2 + OVCAR-8; conditions: read-out: apparent Kd; compound concentrations: 100 nM and 1000 nM (sheet 'Samples'), CATDS: 2.2589714418096801E-2; n = 1
# [16] = system: PIM1; design: species or system human, MV4-11 + K-562 + COLO205 + SK-N-BE2 + OVCAR-8; conditions: read-out: apparent Kd; compound concentrations: 100 nM and 1000 nM (sheet 'Samples'), CATDS: 3.4638112150075201E-2; n = 1
# [17] = system: PKN1; design: species or system human, MV4-11 + K-562 + COLO205 + SK-N-BE2 + OVCAR-8; conditions: read-out: apparent Kd; compound concentrations: 100 nM and 1000 nM (sheet 'Samples'), CATDS: 6.9293964383533801E-2; n = 1
# [18] = system: PKN2; design: species or system human, MV4-11 + K-562 + COLO205 + SK-N-BE2 + OVCAR-8; conditions: read-out: apparent Kd; compound concentrations: 100 nM and 1000 nM (sheet 'Samples'), CATDS: 0.13828274878435901; n = 1
# [19] = system: PKN3; design: species or system human, MV4-11 + K-562 + COLO205 + SK-N-BE2 + OVCAR-8; conditions: read-out: apparent Kd; compound concentrations: 100 nM and 1000 nM (sheet 'Samples'), CATDS: 2.6445492378014E-2; n = 1
# [20] = system: PRKACA; design: species or system human, MV4-11 + K-562 + COLO205 + SK-N-BE2 + OVCAR-8; conditions: read-out: apparent Kd; compound concentrations: 100 nM and 1000 nM (sheet 'Samples'), CATDS: 2.2371204771335199E-2; n = 1
# [21] = system: PRKCA; design: species or system human, MV4-11 + K-562 + COLO205 + SK-N-BE2 + OVCAR-8; conditions: read-out: apparent Kd; compound concentrations: 100 nM and 1000 nM (sheet 'Samples'), CATDS: 3.9494099322939E-2; n = 1
# [22] = system: PRKCB; design: species or system human, MV4-11 + K-562 + COLO205 + SK-N-BE2 + OVCAR-8; conditions: read-out: apparent Kd; compound concentrations: 100 nM and 1000 nM (sheet 'Samples'), CATDS: 4.76963750103866E-2; n = 1
# [23] = system: PRKCD; design: species or system human, MV4-11 + K-562 + COLO205 + SK-N-BE2 + OVCAR-8; conditions: read-out: apparent Kd; compound concentrations: 100 nM and 1000 nM (sheet 'Samples'), CATDS: 6.0948363535237499E-2; n = 1
# [24] = system: PRKCI; design: species or system human, MV4-11 + K-562 + COLO205 + SK-N-BE2 + OVCAR-8; conditions: read-out: apparent Kd; compound concentrations: 100 nM and 1000 nM (sheet 'Samples'), CATDS: 3.5414471461485103E-2; n = 1
# [25] = system: PRKCQ; design: species or system human, MV4-11 + K-562 + COLO205 + SK-N-BE2 + OVCAR-8; conditions: read-out: apparent Kd; compound concentrations: 100 nM and 1000 nM (sheet 'Samples'), CATDS: 2.3037545247832199E-2; n = 1
# [26] = system: PRKG1; design: species or system human, MV4-11 + K-562 + COLO205 + SK-N-BE2 + OVCAR-8; conditions: read-out: apparent Kd; compound concentrations: 100 nM and 1000 nM (sheet 'Samples'), CATDS: 3.8596421043345E-2; n = 1
# [27] = system: PRKX;PRKY; design: species or system human, MV4-11 + K-562 + COLO205 + SK-N-BE2 + OVCAR-8; conditions: read-out: apparent Kd; compound concentrations: 100 nM and 1000 nM (sheet 'Samples'), CATDS: 4.0324961931199298E-2; n = 1
# [28] = target: Q6ZSR9 (human, UniProt Q6ZSR9); design: species or system MV4-11 + K-562 + COLO205 + SK-N-BE2 + OVCAR-8; conditions: read-out: apparent Kd; compound concentrations: 100 nM and 1000 nM (sheet 'Samples'), CATDS: 2.23637013148167E-2; n = 1
# Q6ZSR9, sequence (Q6ZSR9 whole entry, looked up): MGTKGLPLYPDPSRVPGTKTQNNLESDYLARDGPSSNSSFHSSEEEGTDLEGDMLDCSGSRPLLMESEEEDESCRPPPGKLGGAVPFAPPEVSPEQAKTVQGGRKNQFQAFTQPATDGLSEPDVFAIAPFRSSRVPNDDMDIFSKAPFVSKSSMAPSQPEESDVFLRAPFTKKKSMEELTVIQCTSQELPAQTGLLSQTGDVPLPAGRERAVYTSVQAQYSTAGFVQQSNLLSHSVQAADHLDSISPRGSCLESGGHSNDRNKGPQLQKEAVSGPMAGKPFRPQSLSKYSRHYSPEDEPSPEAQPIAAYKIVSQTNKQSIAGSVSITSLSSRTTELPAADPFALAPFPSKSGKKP
# [29] = system: ROCK1; design: species or system human, MV4-11 + K-562 + COLO205 + SK-N-BE2 + OVCAR-8; conditions: read-out: apparent Kd; compound concentrations: 100 nM and 1000 nM (sheet 'Samples'), CATDS: 0.20486846489085001; n = 1
# [30] = system: ROCK2; design: species or system human, MV4-11 + K-562 + COLO205 + SK-N-BE2 + OVCAR-8; conditions: read-out: apparent Kd; compound concentrations: 100 nM and 1000 nM (sheet 'Samples'), CATDS: 0.25564914108925302; n = 1
# [31] = system: RPS6KA3; design: species or system human, MV4-11 + K-562 + COLO205 + SK-N-BE2 + OVCAR-8; conditions: read-out: apparent Kd; compound concentrations: 100 nM and 1000 nM (sheet 'Samples'), CATDS: 2.2411381111350701E-2; n = 1
# [32] = system: RPS6KA4; design: species or system human, MV4-11 + K-562 + COLO205 + SK-N-BE2 + OVCAR-8; conditions: read-out: apparent Kd; compound concentrations: 100 nM and 1000 nM (sheet 'Samples'), CATDS: 2.93060004016619E-2; n = 1
# [33] = system: RPS6KA5; design: species or system human, MV4-11 + K-562 + COLO205 + SK-N-BE2 + OVCAR-8; conditions: read-out: apparent Kd; compound concentrations: 100 nM and 1000 nM (sheet 'Samples'), CATDS: 7.09289008095534E-2; n = 1
# [34] = system: RPS6KB1; design: species or system human, MV4-11 + K-562 + COLO205 + SK-N-BE2 + OVCAR-8; conditions: read-out: apparent Kd; compound concentrations: 100 nM and 1000 nM (sheet 'Samples'), CATDS: 3.4363243173278199E-2; n = 1
smiles,measurement,setting,value
COc1ccc(Nc2nccc(N3CCC(NC(=O)c4cccc(C#N)c4)C3)n2)cc1 (centres unmarked) [GSK1379730A],potency estimated from few doses,[1]; CATDS: 0.359402067500939,1450 nM
same,potency estimated from few doses,[2],177 nM
Cn1cc(-c2ccc3c(c2)CCN3C(=O)Cc2cccc(F)c2)c2c(N)ncnc21 [GSK2603358A],potency estimated from few doses,[1]; CATDS: 0.35952241449560002,1280 nM
same,potency estimated from few doses,[3],1070 nM
same,potency estimated from few doses,[4],2430 nM
CCn1c(-c2nonc2N)nc2cncc(C(=O)NCCNC)c21 [GW876790X],potency estimated from few doses,[5],2400 nM
same,potency estimated from few doses,[6],783 nM
same,potency estimated from few doses,[7],790 nM
same,potency estimated from few doses,[8],498 nM
same,potency estimated from few doses,[9],1080 nM
same,potency estimated from few doses,[10],1430 nM
same,potency estimated from few doses,[11],1320 nM
same,potency estimated from few doses,[12],944 nM
same,potency estimated from few doses,[13],612 nM
same,potency estimated from few doses,[14],971 nM
same,potency estimated from few doses,[15],2030 nM
same,potency estimated from few doses,[16],519 nM
same,potency estimated from few doses,[17],118 nM
same,potency estimated from few doses,[18],35.1 nM
same,potency estimated from few doses,[19],1120 nM
same,potency estimated from few doses,[20],2120 nM
same,potency estimated from few doses,[21],378 nM
same,potency estimated from few doses,[22],249 nM
same,potency estimated from few doses,[23],152 nM
same,potency estimated from few doses,[24],491 nM
same,potency estimated from few doses,[25],1870 nM
same,potency estimated from few doses,[26],399 nM
same,potency estimated from few doses,[27],361 nM
same,potency estimated from few doses,[28],2130 nM
same,potency estimated from few doses,[29],19.1 nM
same,potency estimated from few doses,[30],13.9 nM
same,potency estimated from few doses,[31],2110 nM
same,potency estimated from few doses,[32],813 nM
same,potency estimated from few doses,[33],113 nM
same,potency estimated from few doses,[34],529 nM
